p53 reactivation: qHTS assay for re-activators of p53 using a Luc reporter | H1299 p53-A138V BP100-luciferase reporter, luminescence, 24 h | Potency, µM (series often up to 92.2 µM), inactives show at the highest dose activity change, positive = activation, most hits filed as activators | 320,000 tested, 0.063% active; further: potency means the concentration at half of the fitted maximal effect; % of control where 0% means no effect; nearly all actives have a fitted effect of over 45% in size
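p53-null H1299 cells stably carrying temperature-sensitive p53-A138V and a BP100-luciferase reporter were pinned with compounds (4-point, 1:5 series) and held 24 hrs at 37 deg C. Luminescence was read 10 min after detection reagent.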
A549 tox: Nrf2 qHTS screen for inhibitors: counterscreen for cytotoxicity. A549 ARE-Fluc cells, CellTiter-Fluor viability, 18-24 h. Potency, µM (top dose mostly 46 µM), for the others: top-dose activity change, negative = cytotoxicity, hits mostly inhibitors. 390,000 tested, 0.16% active. AID 504648, 2011; further: potency means the concentration at half of the fitted maximal effect; on the % scale 0 is the no-effect control and ±100 the full control effect
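A549 ARE-Fluc cells in 5% FBS OPTI-MEM, 5000 cells/well, rested 2 h then exposed to compounds in concentration-response for 18-24 h at 37 °C. Viability by CellTiter-Fluor fluorescence (Ex 405/Em 525) after 30 min; luciferase luminescence (BugLite, 15 min, RT) read afterwards.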
miR-21 act: qHTS Assay for Modulators of miRNAs and/orActivators of miR-21; HeLa miR-21 FLuc reporter, luciferase, 48 h; Potency, µM (highest dose often 38.3 µM), without a hit: at the highest dose activity change, positive = activation, most hits filed as activators; 340,000 tested, under 10 active; AID 2288, 2010;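 further: % of control where 0% means no effect; miR-21 action dims this reporter so a rising signal means less miR-21 action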
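HeLa cells stably expressing CMV-driven firefly luciferase with a downstream miR-21 binding sequence, endogenously expressing miR-21, were treated with titrations (up to about 40uM final) for 48 hours at 37 degree Celsius. Luciferase luminescence was read after lysis.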
Nrf2 inh: Nrf2 qHTS screen for inhibitors; A549 ARE-Fluc reporter, luciferase luminescence, 18-24 h; Potency, µM (series often up to 46 µM), without a hit: at the top dose activity change, negative = inhibition, hits mostly inhibitors; 360,000 tested, 2.1% active; further: potency means the concentration at half of the fitted maximal effect; on the % scale 0 is the no-effect control and ±100 the full control effect; nearly all actives have a fitted effect of over 60% in size
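Concentration-response testing used A549 ARE_Fluc cells at 5000 cells/well. Following an 18-24 h compound incubation, viability was read by fluorescence (Ex 405/Em 525) and luciferase output by luminescence.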
ClpP mod: qHTS Assay for Activators of ClpP; 340,000 tested, 1.9% active; Potency, µM (series often up to 57.5 µM), for inactives: at the top dose activity change, negative = active; purified B. subtilis ClpP, FRET peptide cleavage, 20 min; active means well fitted falling curve with a large enough effect; inconclusive means small, poorly fitted or top-dose-only effect; inactive means no such curve, though single readings can be large or run the other way; further: potency means the concentration at half of the fitted maximal effect; the source files actives as falling curves though it sought activators and does not explain the sign; nearly all actives have a fitted effect of over 65% in size
Target sequence (P80244 whole entry, looked up): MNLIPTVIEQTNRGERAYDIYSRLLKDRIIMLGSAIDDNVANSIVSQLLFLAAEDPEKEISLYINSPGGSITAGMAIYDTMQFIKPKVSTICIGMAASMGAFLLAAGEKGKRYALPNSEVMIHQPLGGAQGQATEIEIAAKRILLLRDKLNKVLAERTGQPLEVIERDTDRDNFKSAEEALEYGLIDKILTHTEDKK
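FRET quenching reversal measured ClpP activation: 10 microg/mL B. subtilis ClpP at pH 8 with the FRET-FV decapeptide, read at 430 nm after 320 nm excitation. The 20-min minus 0-min signal was scaled between DMSO/no-enzyme wells and ADEP (5.8 microM final).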
Nrf2 activator: qHTS of Nrf2 Activators. AREc32 ARE-luciferase reporter (MCF7-derived line), luminescence, 24 h. Potency, µM (doses to about 46.1 µM), without a hit: top-dose activation, usual class: activators. 410,000 tested, 0.31% active. AID 624171, 2012; further: potency means the concentration at half of the fitted maximal effect; % of control where 0% means no effect; nearly all actives have a fitted effect of over 65% in size
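AREc32 cells carrying an ARE-driven firefly luciferase reporter were seeded at 1000 cells/well in OPTI-MEM with 5% FBS, then exposed to compound for 24 hr at 37 deg C. Luminescence was read with Steady-Glo after 30 min at RT.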
* hit, by the source's call. Shown are actives, neighbours in structure and some others; about 3.7% of the full set was active somewhere. Unless noted, the call rests on the fitted dose curve; in most records, active means well fitted curve in the direction sought with a large enough effect; inconclusive means small, poorly fitted or top-dose-only effect, or another doubt; inactive means no such curve, though single readings can be large; an effect the other way counts as inactive or inconclusive.

Screening O=C(O)CSCC(=O)Nc1ccc(C2CCCCC2)cc1 returned A549 tox -2.5%, miR-21 act inconclusive, Nrf2 inh 5.17µM*, ClpP mod -2.0% and Nrf2 activator -2.6%.
`CCCCN(C)CCNC(=O)c1cc2c(-c3cccc(OC)c3)nn(C)c2s1` gave p53 reactivation -3.4%, A549 tox 1.5%, miR-21 act -2.5%, Nrf2 inh inconclusive and Nrf2 activator 29.5%.
`COc1ccc(-c2ccc(OC)c(C3C4C=CCC(C)C4C(=O)N3Cc3ccccc3)c2)cc1` (stereo not given) gave A549 tox -1.1% and Nrf2 inh inconclusive.
For COc1ccc(CNc2ncc(-c3ccc(F)cc3)n2C)c2ccccc12 the results were p53 reactivation -3.1%, A549 tox -0.4%, miR-21 act 15.5%, Nrf2 inh 20.6µM* and Nrf2 activator -1.9%.
Screening O=C(Nc1ccc(Br)cc1)c1ccc(F)c(S(=O)(=O)N2CCN(c3ccccn3)CC2)c1 returned p53 reactivation -1.7%, A549 tox -8.9%, miR-21 act 16.4%, Nrf2 inh 23.1µM* and Nrf2 activator 2.7%.
For Cc1cc(=O)oc2cc(OCC(=O)NCc3ccco3)ccc12 the results were p53 reactivation -5.6%, A549 tox 17.6%, miR-21 act -6.4%, Nrf2 inh inconclusive, ClpP mod 28.2µM* and Nrf2 activator 0.2%.
For Cc1cc(NC(=O)c2noc3c2CCCC3)nn1Cc1ccc(Cl)cc1 the results were p53 reactivation 24.4%, A549 tox -12.2%, miR-21 act 1.8%, Nrf2 inh 23.1µM*, ClpP mod -2.3% and Nrf2 activator 3.5%.
For Oc1cccc(C(Nc2nccs2)c2ccc3cccnc3c2O)c1 (stereo not given) the results were p53 reactivation inconclusive, A549 tox -23.1%, miR-21 act 18.5%, Nrf2 inh 16.4µM* and Nrf2 activator -0.4%.
COc1ccc(-c2nc(-c3ccc4c(c3)OCO4)[nH]c2-c2ccc(OC)cc2)cc1 was read as p53 reactivation 4.6%, A549 tox inconclusive, miR-21 act 12.7%, Nrf2 inh 25.9µM*, ClpP mod 10.5% and Nrf2 activator 0.7%.
`CNC(=O)/C(C#N)=C/c1c(N(Cc2ccccc2)Cc2ccccc2)nc2c(C)cccn2c1=O` gave p53 reactivation -17.0%, A549 tox inconclusive, miR-21 act -11.2%, Nrf2 inh 25.9µM*, ClpP mod inconclusive and Nrf2 activator 4.1%.
`CCC(C)(C)n1nnnc1CN1CCN(c2nc3cc(OC)ccc3cc2C#N)CC1` gave p53 reactivation -1.7%, A549 tox -13.5%, miR-21 act -4.3%, Nrf2 inh 18.4µM*, ClpP mod inconclusive and Nrf2 activator -0.1%.
For O=C(Nc1cc(Cl)ccc1Cl)N1CCN(C(=O)Nc2cc(Cl)ccc2Cl)CC1 the results were A549 tox -1.5%, Nrf2 inh -9.0%, ClpP mod -15.8% and Nrf2 activator -0.2%.
`Cc1nc2ccn(Cc3ccco3)c(=O)c2cc1C(=O)NCc1ccccc1F` gave A549 tox -0.5%, miR-21 act 13.2%, Nrf2 inh -12.6%, ClpP mod 5.0% and Nrf2 activator 13.4%.
CCn1cc(C(=O)N2CCCC2)c(=O)c2cc(S(=O)(=O)N3CCC(C)CC3)ccc21 was read as p53 reactivation -10.4%, A549 tox -2.9%, miR-21 act -0.9%, Nrf2 inh -6.4%, ClpP mod -0.1% and Nrf2 activator 0.2%.
Screening Cc1ccc(O)c(CC(C)C)n1 returned p53 reactivation 1.7%, A549 tox -1.2%, miR-21 act -1.2%, Nrf2 inh 21.5%, ClpP mod 3.55µM* and Nrf2 activator -0.2%.
For COc1cccc(CN(C)C(=O)c2cc(S(=O)(=O)NCc3ccccc3)ccc2C)c1OC the results were p53 reactivation -6.7%, A549 tox -3.3%, Nrf2 inh -9.3%, ClpP mod -1.7% and Nrf2 activator 0.1%.
`CCCNS(=O)(=O)c1cccc(C(=O)NC2CCCc3ccccc32)c1` (stereo not given) gave p53 reactivation -1.2%, A549 tox inconclusive, miR-21 act 0.6%, Nrf2 inh 16.4µM*, ClpP mod 1.5% and Nrf2 activator 2.1%.
`Cc1ccc(Cl)cc1N1CCN(C(=O)c2cnn(C)c2C2CCN(C(=O)OC(C)(C)C)CC2)CC1` gave A549 tox 3.4%, miR-21 act 22.6%, Nrf2 inh inconclusive, ClpP mod 1.4% and Nrf2 activator -3.0%.
Screening CCCCCn1c(Sc2ncccn2)nc2c1c(=O)[nH]c(=O)n2C returned p53 reactivation -6.4%, A549 tox 2.6%, miR-21 act -12.1%, ClpP mod -5.1% and Nrf2 activator 0.6%.
Screening O=C(CC1N=C2c3ccccc3N=C(SCc3ccc(Cl)cc3)N2C1=O)NCCc1ccccc1 (stereo not given) returned A549 tox inconclusive, miR-21 act inconclusive, ClpP mod 4.3% and Nrf2 activator 8.5%.
Screening Cc1ccc(S(=O)(=O)N2CCN(C(=O)c3cc(S(=O)(=O)N4CCOCC4)ccc3Cl)CC2)c(C)c1 returned A549 tox -4.2%, Nrf2 inh 20.6µM*, ClpP mod 2.8% and Nrf2 activator 0.4%.
`CN1CCN(c2ncnc3c2[nH]c2ccc(F)cc23)CC1` gave p53 reactivation -11.8%, A549 tox 2.5%, miR-21 act -9.2%, Nrf2 inh -5.8%, ClpP mod 28.2µM* and Nrf2 activator 5.4%.
Screening CCCNC(=O)Cc1c(O)c2ccccc2[nH]c1=O returned p53 reactivation -3.7%, A549 tox 2.4%, miR-21 act -3.1%, Nrf2 inh 1.5%, ClpP mod inconclusive and Nrf2 activator -0.1%.
COc1ccc(CNc2nc(Cl)nc3nc[nH]c23)cc1 was read as A549 tox 2.0%, Nrf2 inh -12.3% and ClpP mod 0.3%.
For c1ccc(-c2cc3ccccc3nc2N2CCCC2)cc1 the results were p53 reactivation 7.0%, A549 tox -1.2%, miR-21 act -1.3%, ClpP mod 28.2µM* and Nrf2 activator -0.3%.

Assay outcomes from PubChem.
